# CSC inhib: blocks cancer stem cells. cancer stem cell-like cells viability, luminescence. inhibition, % at 7.5 µM. 1.1% of 300,000 active. AID 2717; in the data active = inhibition above about 75%; tested in HMLE shEcad cells
# aSyn UTR inh: MLPCN primary screen, SNCA 5' untranslated region; AID 1813; 0.82% of 300,000 active; inhibition, % (tested at 7.5 µM); alpha-synuclein 5'UTR reporter, inhibitor activity; in the data active = inhibition above about 60%;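 also: H4 neuroglioblastoma cells stably carrying SNCA 5'UTR luciferase fusion; 0% = DMSO wells and 100% = positive control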
# KLF5 inhibitor: inhibitors of KLF5 expression | DLD-1 KLF5 promoter-luciferase reporter, luminescence | AID 1700 | inhibition, % at 5 µM | 0.23% of 290,000 active;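 active = inhibition above a per-plate limit of that plate's mean compound inhibition plus 3 SD, cut at about 60% in these data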;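 also: 0% = DMSO wells and 100% = LY294002 at 200 µM; higher means less KLF5 promoter-driven luciferase light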
# IEC-6 cytotox: counter-screen for KLF5 inhibitors: cytotoxicity in IEC-6 cells. IEC-6 cytotoxicity, luminescence viability. inhibition, % at 5 µM. 0.78% of 290,000 active; in the data active = inhibition above about 22%;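 also: 0% = plate median of test compound wells and 100% = cytotoxic reference compound wells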
# SKKanGAS inh: blocks kanamycin growth of S. pyogenes SKKanGAS strain; BacTiter-Glo, 6 h; inhibition, % at 7.5 µM; 1.3% of 300,000 active; AID 1662;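 active = mean replicate score, as percent of positive control median, at least 50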;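 also: strain carries kanamycin resistance gene driven by streptokinase promoter and grows in 40 µg/ml kanamycin; loss of luminescence reflects streptokinase promoter inhibition or plain growth inhibition; 0% = median of DMSO wells and 100% = positive control at its reference dose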
# An asterisk follows results filed as active; ? = inconclusive; . = no result given. An excerpt weighted towards active compounds, which were near 3% of everything screened.
SMILES,CSC inhib,aSyn UTR inh,KLF5 inhibitor,IEC-6 cytotox,SKKanGAS inh
CCOc1ccc(C2C(C(=O)c3ccc(C)o3)=C(O)C(=O)N2c2nc(C)c(C(=O)OC)s2)cc1 (centres undefined),12.0,-92.4,-16.2,-5.9,31.8
O=C1C(N2CCOCC2)=C(n2nnc3ccccc32)C(=O)c2ccccc21,109.8*,?,0.0,21.0,30.4
Cc1ccc(-n2c(-c3ccncc3)n[nH]c2=S)c(C)c1,-2.9,11.1,13.0,-2.7,-4.2
Cc1ccc(SCC(=O)N2c3ccccc3Sc3ccccc32)cc1,19.8,-2.1,-19.5,6.7,51.5*
CC1(C)CC[C@]2(C(=O)O)CC[C@]3(C)C(=CC[C@@H]4[C@@]5(C)CC[C@H](O[C@@H]6O[C@H](C(=O)O)[C@@H](O)[C@H](O[C@@H]7OC[C@H](O)[C@H](O)[C@H]7O)[C@H]6O)C(C)(C)[C@@H]5CC[C@]43C)[C@@H]2C1,99.3*,.,.,.,.
CCCCOc1ccc(C(=O)N2CCN(c3ccc(N4CCOCC4)nn3)CC2)cc1,11.8,9.3,.,.,3.2
CC(C)c1ccc(NC(=O)c2csnn2)cc1,4.7,-97.6,-110.5,2.2,3.8
CCCc1cc(-c2[nH]ncc2-c2ccc3c(c2)OCCCO3)c(O)cc1O,94.6*,-24.6,-0.6,-4.3,-5.5
CCc1ccc(/C=C2\SC(=S)N(CCC(=O)Nc3cc(C)on3)C2=O)cc1,-6.5,68.8*,-3.3,-3.7,4.4
CCOC(=O)C1=C(C)N=c2s/c(=C\c3ccc(OCC(=O)O)cc3)c(=O)n2C1c1ccc(Cl)cc1 (centres undefined),.,-8.6,-43.2,-7.7,25.5
COc1cc(C(=O)Oc2c(CN3CCOCC3)cc(Cl)c3cccnc23)cc(OC)c1OC,20.3,78.5*,-0.2,5.8,0.2
CC(C)C[C@H](NC(=O)c1[nH]cnc1C(=O)N[C@H](C)c1ccccc1)C(=O)OCc1ccccc1,-9.2,4.5,-9.5,6.6,72.9*
Cc1cc(C)n(C(=O)/C(C#N)=N/Nc2cc(Cl)cc(Cl)c2)n1,1.3,-23.7,-17.4,10.5,90.5*
O=C(Nc1nnc(SCC(=O)N2CCCc3ccccc32)s1)c1ccccc1,-11.9,-56.9,-42.8,-2.0,-2.9
O=C(COc1cccc(C(F)(F)F)c1)N1CCN(c2ccc(O)cc2)CC1,78.0*,-0.1,-27.1,0.5,7.5
Cc1cccc(-n2ncc3c(N(CCO)CCO)ncnc32)c1,-2.8,-105.7,-59.1,7.0,-0.8
O=C(CSc1nncs1)N1c2ccccc2Sc2ccccc21,-7.1,4.9,-11.4,-2.9,3.4
O=C(O)c1cccc(N/N=C(\N=Nc2ccccc2)c2ccccc2)c1,88.1*,-60.8,.,.,21.4
OC(CNCC(c1ccc(Cl)cc1Cl)c1c[nH]c2ccccc12)c1ccccc1 (centres undefined),103.9*,42.6,-18.2,0.1,79.5*
O=C(N/N=C/c1cc([N+](=O)[O-])ccc1O)c1cc(-c2ccccc2)nc2ccccc12,39.0,81.3*,-16.1,6.6,89.7*
C[C@H]1[C@H](C)CC[C@]2(C(=O)O)CC[C@]3(C)C(=CC[C@@H]4[C@@]5(C)CC[C@H](O)C(C)(C)[C@@H]5CC[C@]43C)[C@H]12,65.8,17.9,.,.,106.7*
Cn1nnnc1SCC(=O)Nc1cc(S(=O)(=O)N2CCCCC2)ccc1Cl,-21.3,.,.,.,.
O=C(CN1c2ccccc2Sc2ccccc21)NNC(=O)Nc1ccc(Cl)c(Cl)c1,101.4*,5.6,10.1,3.1,57.5*
COc1ccc(-c2cc(C)no2)cc1S(=O)(=O)N(C)c1ccc(C)c(C)c1,22.7,28.4,-20.6,2.8,6.1
CN(C(=O)OC(C)(C)C)c1ccc(-c2nc3ccccc3s2)cc1,30.3,104.2*,.,.,7.3
SMILES,CSC inhib,aSyn UTR inh,KLF5 inhibitor,IEC-6 cytotox,SKKanGAS inh
CC(C)(C)c1ccc(S(=O)(=O)Nc2noc3ccccc23)cc1,3.4,13.7,-5.3,2.6,12.3
CCOc1ccc(N2C(=O)CC(NCCNc3ccc(C(=O)c4cccs4)cc3)C2=O)cc1 (centres undefined),6.3,26.9,-5.9,1.9,3.7
Cc1ccccc1-c1nc(-c2ccccn2)no1,-0.7,95.0*,9.9,15.8,.
COc1cc(/C=N/NC(=O)c2ccc(COc3cc(C)ccc3C(C)C)cc2)cc(OC)c1O,21.7,36.5,-33.0,5.1,-1.4
COc1ccc(-c2cc(CCCC(=O)NCCc3ccccc3)no2)cc1,-10.4,-51.7,-44.8,5.1,-4.7
O=C1c2cccc3cccc(c23)C(=O)N1CC1CCN(CC(O)COc2ccc3ccccc3c2)CC1 (centres undefined),103.2*,3.9,.,.,70.2*
O=C(Nc1nnc(-c2ccccc2Cl)o1)c1nc2ccccc2s1,24.4,-14.6,-14.1,-1.1,94.9*
O=C(Nc1nc(-c2cccs2)c(-c2ccccc2)s1)c1ccco1,12.0,-47.7,2.6,-3.1,51.8*
CC(=O)OC1COC(n2c(O)c(N=NC(N)=S)c3ccccc32)C(OC(C)=O)C1OC(C)=O (centres undefined),-12.5,-1.9,-22.6,-4.6,11.8
COc1ccccc1C1C2=C(N=C3SCC(=O)N31)c1ccccc1CC2 (centres undefined),-10.4,4.9,-4.0,-6.8,1.8
